# Experimental data from PubChem BioAssay (EPA / NIEHS).
# The source made the active and inactive calls. How the source made its calls: active means hit-call score of the fitted dose curve at least 0.9, where 1 is the maximum; inactive means score below 0.9.
# Read-out: Monokine induced gamma interferon (MIG), CXCL9 (gene 4283)
# Test: BSK_SAg_MIG: BioMAP Diversity Plus: SAg Assay for Monokine induced gamma interferon (MIG) Biomarker Activity (AID 2283092)
# Conditions: primary human HUVEC with PBMC; actives raise or lower the signal
# Description: BSK_SAg is a cell-based, multiplexed-readout assay that uses umbilical vein endothelium and peripheral blood mononuclear cells, a human vascular primary cell co-culture, with measurements taken at 24 hours after chemical dosing in a 96-well plate.BSK_SAg_MIG is an assay component measured in the BSK_SAg assay. It measures MIG antibody related to regulation of gene expression using ELISA technology.Data from the assay component BSK_SAg_MIG was analyzed into 1 assay endpoint. This assay endpoint, BSK_SAg_MIG, was analyzed with bidirectional fitting relative to DMSO as the negative control and baseline of activity. Using a type of binding reporter, gain or loss-of-signal activity can be used to understand changes in the signaling as they relate to the gene CXCL9. Furthermore, this assay endpoint can be referred to as a primary readout, because this assay has produced multiple assay endpoints where this one serves a signaling function. To generalize the intended target to other relatable targets, this assay endpoint is annotated to the cytokine intended target family, where the subfamily is chemotactic factor.
# The levels of cell surface (or secreted, indicated by the prefix "s") biomarker endpoints were measured by ELISA. Overt cytotoxicity to cells in confluent adherent cultures (all systems other than the BT system) was assessed by measuring total protein levels using sulforhodamine B (SRB) staining in parallel cultures at the time of biomarker measurements, indicated as SRB endpoints. For proliferation assays for adherent cell types, individual cell types are cultured at sub-confluence and relative cell numbers quantified by SRB staining at time points optimized for each system (48 h: 3C and CASM3C systems; 72 h: BT and HDF3CGF systems; 96 h: SAg system). SRB was performed by staining cells with 0.1% SRB after fixation with 10% TCA and reading wells at 560 nm.Viability and proliferation of PBMC (T cells) was quantified by Alamar Blue reduction for the SAg and BT systems. For PBMC viability (referred to as PBMC Cytotoxicity within the assay endpoint names), cells were plated (75,000/well in a 96-well plate) and then chemical samples added for 1 h before addition of activators, SEB and TSST-1 (20 ng/mL final concentration each). Cells were incubated for 90 h. Then, Alamar Blue (20 uL/well) (Invitrogen, Cat DAL1100) was added for 6 h, and the plates were read with a fluorescence microplate reader at 546/580 nm (excitation/emission). For PBMC proliferation, cells were plated and activated as above but incubated for only 16 h prior to addition of Alamar Blue. Plates were read after 6 h.
SMILES,outcome,AC50
CCCCN(CCCC)CCCC,inactive,–
CC(C)c1ccc(C(=O)N=C(N)N)cc1S(C)(=O)=O,inactive,–
O=c1[nH]cc(F)c(=O)[nH]1,inactive,–
CCCCCCCCCCC,inactive,–
COc1cc(-c2nc(NC(=O)c3cc4cc(C)cc(C)c4n3CC(=O)O)sc2CCC2CCCCC2)c(OC)cc1Cl,–,4.63 µM (active)
Oc1ccc2c(c1)OC[C@@H](N1CCC(O)(c3ccc(F)cc3)CC1)[C@H]2O,inactive,–
C[Si]1(C)O[Si](C)(C)O[Si](C)(C)O[Si](C)(C)O1,inactive,–
OC[C@@H](O)[C@@H](O)[C@H](O)[C@H](O)CO,inactive,–
CCCCCCCCCCCCCCCCCC(=O)O,inactive,–
CNCc1cc(F)ccc1Oc1ccc(Cl)c(Cl)c1,inactive,–
Cc1ccc(C)c(O)c1C,inactive,–
NCC1(Cc2noc(=O)[nH]2)CCCCC1,inactive,–
C[C@]12C=CC(=O)C=C1CC[C@@H]1[C@@H]2C(=O)C[C@@]2(C)[C@H]1CC[C@]2(O)C(=O)CO,inactive,–
CC(=O)Oc1ccccc1C(=O)O,inactive,–
CC(C)(C)c1cc(O)c(C(C)(C)C)cc1O,inactive,–
CN1CCN(Cc2cc(-c3ccc4[nH]c(=O)oc4c3)co2)[C@@H](c2ccc(F)cc2)C1,inactive,–
CC1(C)NC(=O)NC1=O,inactive,–
COc1cc(S(=O)(=O)O)c(C)cc1N=Nc1c(O)ccc2cc(S(=O)(=O)O)ccc12,inactive,–
CCCCCCCCCCCCCO,inactive,–
CCCCOC(=O)CCCCCCCCC(=O)OCCCC,inactive,–

SMILES,outcome,AC50
Cc1cccc(Nc2cc(Cl)nc(SCC(=O)O)n2)c1C,inactive,–
O=C(O)Cc1ccccc1Nc1c(Cl)cccc1Cl,inactive,–
COc1ccc2c(c1)c(CC(=O)O)c(C)n2C(=O)c1ccc(Cl)cc1,inactive,–
O=C(O)CCCCC(=O)O,inactive,–
NCCO,inactive,–
CC(=O)OC/C=C(\C)CCC=C(C)C,inactive,–
O=c1c(O)c(-c2ccc(O)c(O)c2)oc2cc(O)cc(O)c12,inactive,–
Nc1ccccc1N,inactive,–
CCCCCCCCCCCC(=O)OC,inactive,–
Cc1c(C(=O)O)c(O)cc2c1C(=O)c1c(O)c([C@@H]3O[C@H](CO)[C@@H](O)[C@H](O)[C@H]3O)c(O)c(O)c1C2=O,inactive,–
CCCCCCCCCCCCCCCC,inactive,–
CCCCCCCCCCO,inactive,–
C=CCc1ccc(O)c(OC)c1,inactive,–
FC(F)(F)C(F)(F)C(F)(F)C(F)(F)C(F)(F)C(F)(F)CCI,inactive,–
CCCCCCOCCO,inactive,–
CC=Cc1ccc(O)c(OC)c1,inactive,–
CCCCCC(=O)O,inactive,–
Nc1ccc2c(c1)C(=O)c1ccccc1C2=O,inactive,–
Cc1cccc(C)c1O,inactive,–
COC(=O)c1ccc(O)cc1,inactive,–
